Assay outcomes: PubChem BioAssay, several laboratories
Mtb bLac sens: beta-lactam sensitization of Mtb H37Rv; M. tuberculosis H37Rv growth with meropenem, percent inhibition; inhibition, % at 25 µM; 330,000 compounds, 0.27% hits; AID 434955; call rule not given here;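 note: growth measured after seven days incubation then overnight dye step; 0% = bacteria only wells and 100% = bacteria with antibiotic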
Mtb hypoxia inh: inhibitors of hypoxia-regulated fluorescent reporter in Mycobacterium tuberculosis | M. tuberculosis hypoxia-regulated fluorescent reporter, fluorescence | fluorescence inhibition, % (test concentration not listed) | 300,000 compounds, 0.1% hits | AID 1159583; in the data active = fluorescence inhibition mostly above about 23%, no sharp cut-off; inactive = mostly below about 17%
RecA splice inh: blocks M. tuberculosis RecA intein splicing; P9WHJ3; cell-free RecA intein splicing, fluorescence; inhibition, % (concentration not given with the values); 290,000 compounds, 0.75% hits; AID 2221; in the data active = inhibition above about 30%;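 note: 0% = vehicle wells and 100% = reference inhibitor control wells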
Target sequence (P9WHJ3 whole entry, looked up, canonical isoform): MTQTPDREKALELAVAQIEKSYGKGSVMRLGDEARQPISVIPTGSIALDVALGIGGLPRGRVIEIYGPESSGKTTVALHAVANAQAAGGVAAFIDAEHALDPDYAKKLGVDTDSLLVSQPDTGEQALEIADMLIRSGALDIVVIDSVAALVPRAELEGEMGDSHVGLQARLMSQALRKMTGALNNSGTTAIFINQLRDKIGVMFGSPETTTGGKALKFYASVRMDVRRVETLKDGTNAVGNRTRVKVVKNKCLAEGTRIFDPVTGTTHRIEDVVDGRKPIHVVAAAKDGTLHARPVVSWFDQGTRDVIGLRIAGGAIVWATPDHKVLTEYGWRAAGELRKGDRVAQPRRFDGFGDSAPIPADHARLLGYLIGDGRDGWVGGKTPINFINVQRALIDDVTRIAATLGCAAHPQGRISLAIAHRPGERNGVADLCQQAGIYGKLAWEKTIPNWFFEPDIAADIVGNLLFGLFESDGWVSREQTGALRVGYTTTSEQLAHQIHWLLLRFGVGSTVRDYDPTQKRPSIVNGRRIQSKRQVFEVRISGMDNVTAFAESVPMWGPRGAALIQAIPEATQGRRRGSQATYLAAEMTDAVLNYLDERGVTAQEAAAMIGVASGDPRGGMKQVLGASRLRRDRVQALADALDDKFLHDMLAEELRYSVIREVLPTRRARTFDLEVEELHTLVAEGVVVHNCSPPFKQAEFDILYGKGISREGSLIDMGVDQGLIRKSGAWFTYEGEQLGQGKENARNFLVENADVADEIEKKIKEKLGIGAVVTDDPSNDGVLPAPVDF
PfHsp40 rescue: restores yeast growth despite PfHsp40 toxicity. S. cerevisiae expressing PfHsp40, growth rescue, ATP luminescence. growth rescue, % at 12.5 µM. 340,000 compounds, 0.68% hits. AID 504582; in the data active = growth rescue above about 28%, passing the limit was not always enough;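 note: yeast W303a lacking pdr1 and pdr3 grown in galactose medium; growth measured after three days at 30 °C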
CCHF vOTU inh-1: blocks the CCHF virus ovarian tumor domain protease; CCHFV vOTU protease, Pep-AMC fluorescence; inhibition, % at 11.5 µM; 370,000 compounds, 0.55% hits; note: 0% = vehicle wells with enzyme and 100% = no enzyme wells
CCHF vOTU inh-2: CCHFV vOTU protease inhibition, confirmation | shares compounds with CCHF vOTU inh-1 | 1,900 compounds, 17% hits | Recombinant CCHFV vOTU, Pep-AMC fluorescence | inhibition, % at 11.5 µM
* hit, by the source's call. Most compounds without a hit are left out; they make up all but 1.7% or so of the library. Cut-off read from the data, not from the text of the source, unless noted: active = inhibition above about 30%; inactive = the rest.

O=C(NN=C/C=C/c1ccccc1)c1ccc(Br)cc1 was read as Mtb hypoxia inh -2.2.
Screening CC(C)(C)OC(=O)N1CCCC(C(=O)Nc2cccc(C(=O)NCCCc3ccccc3)c2)C1 (stereo unspecified) returned PfHsp40 rescue 1.5, CCHF vOTU inh-1 31.3* and CCHF vOTU inh-2 1.0.
`Cc1ccc2c(c1)c1c(n2CC(O)CNC2CCCCC2)CCCC1` (stereo unspecified) gave Mtb bLac sens 4.4, RecA splice inh 4.8, PfHsp40 rescue 0.7, CCHF vOTU inh-1 64.5* and CCHF vOTU inh-2 -11.6.
Screening N#CC(=NO)c1nc2ccccc2[nH]1 returned Mtb hypoxia inh 0.9.
`Nc1cccc2cnccc12` gave Mtb bLac sens 9.5, Mtb hypoxia inh -3.4, PfHsp40 rescue -0.5, CCHF vOTU inh-1 48.1* and CCHF vOTU inh-2 -15.8.
For COc1cccc(C=NNC(=O)c2csc(-n3nc(C)cc3C(F)(F)F)n2)c1 the results were Mtb hypoxia inh 1.4.
COc1ccccc1C(=O)N1CCCC(C)(C(=O)NS(=O)(=O)C2CC2)C1 (stereo unspecified) was read as CCHF vOTU inh-1 30.1* and CCHF vOTU inh-2 -18.0.
Screening O=C(Cc1ccccc1)NC(Cc1ccccc1)C(=O)O (stereo unspecified) returned Mtb hypoxia inh 7.6.
For NC(=O)c1cc2ccccc2oc1=NNC(=O)c1cccc(Cl)c1 the results were Mtb hypoxia inh -0.8.
COC(=O)C1(C(=O)OC)C[C@H](/C=C/c2ccccc2)N(Cc2ccccc2OC)[C@@H]1c1ccc(F)cc1 was read as CCHF vOTU inh-1 31.2* and CCHF vOTU inh-2 -6.0.
Screening C[n+]1c(-c2ccccc2)cc2c(=Cc3ccc([N+](=O)[O-])cc3)c3ccccc3n21 returned PfHsp40 rescue 1.9, CCHF vOTU inh-1 93.0* and CCHF vOTU inh-2 57.4*.
`CCN1CCN(C2=C(NS(=O)(=O)c3ccc(NC(C)=O)cc3)C(=O)c3ccccc3C2=O)CC1` gave Mtb bLac sens 3.0, Mtb hypoxia inh 20.0, RecA splice inh 2.3, PfHsp40 rescue 1.1, CCHF vOTU inh-1 58.3* and CCHF vOTU inh-2 22.1.
NC(=S)N=Nc1c(O)[nH]c2ccc(F)cc12 was read as Mtb bLac sens 4.1, Mtb hypoxia inh -7.0, RecA splice inh -2.0, PfHsp40 rescue 0.8 and CCHF vOTU inh-1 13.1.
OCc1ccccc1CNCc1ccccc1 was read as Mtb bLac sens 0.4, Mtb hypoxia inh 7.3, RecA splice inh -0.7, PfHsp40 rescue 2.4 and CCHF vOTU inh-1 1.5.
`CC(C)(C)CC(C)(C)NC(=O)CSCC(=O)Nc1ccc2ccccc2c1` gave Mtb bLac sens 86.5, Mtb hypoxia inh -1.3, RecA splice inh 4.4, PfHsp40 rescue -0.9, CCHF vOTU inh-1 30.2* and CCHF vOTU inh-2 12.2.
`COC(=O)[C@]1(Cc2ccccc2)N[C@H](CN(C)C(=O)Nc2ccccc2)[C@@H]2C(=O)N(Cc3ccccc3)C(=O)[C@@H]21` gave Mtb bLac sens 1.6, Mtb hypoxia inh -1.9, PfHsp40 rescue 3.5, CCHF vOTU inh-1 36.9* and CCHF vOTU inh-2 -24.8.
For CCOc1ccc(NC(=O)N(CCN2CCOCC2)Cc2ccc3c(c2)CCCN3CC)cc1 the results were Mtb bLac sens -12.7, Mtb hypoxia inh 20.7, RecA splice inh -6.0, PfHsp40 rescue 0.4, CCHF vOTU inh-1 40.8* and CCHF vOTU inh-2 -17.1.
Screening Oc1cccc2cnccc12 returned Mtb bLac sens -1.2, Mtb hypoxia inh 10.3, RecA splice inh -7.7, PfHsp40 rescue -0.5 and CCHF vOTU inh-1 -4.2.
`O=C1C=C(Nc2cccnc2)c2ccccc2C1=O` gave PfHsp40 rescue -1.4, CCHF vOTU inh-1 97.9* and CCHF vOTU inh-2 95.9*.
`CC(C)N1CC2(CC(c3ccccc3F)=NO2)CN1C(=O)c1ccc(C(C)(C)C)cc1` (stereo unspecified) gave CCHF vOTU inh-1 34.5* and CCHF vOTU inh-2 -4.5.
